This passage reports composite z-score and z-score results from PubChem BioAssay.

The test system of assay [1] is Human papillomavirus type 1a protein E7 (residues 44-93). The experiment in a line: HPV1a E7 fragment binders on microarrays, primary screen, biochemical, small-molecule microarray, residues 44-93, 635 nm fluorescence (AID 1108).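 Further: E7 fragment applied at 1 µg/mL in TBST for 1 h at 4 C; score combines spot fluorescence with its signal to noise ratio.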 The conditions noted are these: small-molecule microarray binding, fluorescence 635 nm; higher = more signal.
Assay [2] can be described thus: modulators of HCV replicon luciferase signal, primary screen, HCV replication inhibitor project, Huh7 cells, luciferase reporter (AID 1109).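 Further: huh7 hepatoma cells harbouring a luciferase neomycin HCV replicon reporter; luciferase luminescence as measure of HCV replicon replication; test concentration not given here.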 The conditions noted are these: 48 h, higher = more signal. (In antiviral work, replicon cells carry a viral genome segment that copies itself.)
Assay [3] addresses Left-right determination factor 2 (Homo sapiens) (UniProt O00292). The experiment in a line: LEFTY2 binders on small-molecule microarrays, primary screen, biochemical, small-molecule microarray, 635 nm fluorescence scan (AID 1110). Particulars: LEFTY2 binding, higher = more signal.
Assay [4] has as its target Calmodulin-1 (Homo sapiens) (UniProt P0DP23). The assay is described as follows: CALM1 binders on microarrays, EGTA buffer, profiling panel, biochemical, small-molecule microarray, Cy5-labelled CALM1 (AID 1111).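 Further: labelled calmodulin applied in Tris saline Tween buffer holding calcium plus EGTA and DTT.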 Particulars: Cy5-CALM1 binding fluorescence, higher = more signal.
For assay [5] the target is unchanged. The experiment in a line: calcium-bound CALM1 binders on microarrays, profiling panel, artefact control for SMM control-protein annotation, biochemical, small-molecule microarray, Cy5-labelled CALM1, plus calcium (AID 1112).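 Further: score merges spot fluorescence with signal to noise from triplicate slides.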 Particulars: Cy5-CALM1 binding fluorescence, higher = more signal.
A short description of assay [6]: small-molecule microarray binders of probe aWnt5a, primary screen, biochemical, biotinylated probe, 635/667 nm fluorescence (AID 1113).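 Further: score merges 667 nm fluorescence intensity with signal-to-noise per printed feature.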 The conditions noted are these: higher = more signal.
Assay [7] in a line: small-molecule microarray binders of probe aShh, primary screen, biochemical, biotinylated probe, 635/667 nm fluorescence (AID 1114).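 Further: probe is biotin-labelled aShh protein from a stem cell growth factor screen; measures binding of labelled protein to compounds printed on the slide; score merges feature fluorescence at 667 nm with signal-to-noise.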 The conditions noted are these: higher = more signal.
A short description of assay [8]: small-molecule microarray binders of probe aNog, primary screen, biochemical, biotinylated probe, 635/667 nm fluorescence (AID 1115).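 Further: probe is biotinylated aNog protein used at 0.15 µg/mL for 1 h at 4 C; z-score combines 667 nm fluorescence of each spot with its signal to noise.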 Particulars: higher = more signal.
The target of assay [9] is Torsin-1A-interacting protein 1 (Homo sapiens) (UniProt Q5JTV8). The experiment in a line: LAP1 binders from COS7 cell lysate, primary screen, small-molecule microarray, 635/667 nm fluorescence (AID 1116). Particulars: COS7-hLAP1 lysate binding, 635 nm fluorescence, higher = more signal.
The target in assay [10] is Alpha-bungarotoxin (Bungarus multicinctus) (UniProt P60615). The assay is described as follows: alpha-bungarotoxin binders on microarray, profiling panel, artefact control for SMM control protein annotation, biochemical, small-molecule microarray, Alexa647 label, 635/667 nm fluorescence (AID 1117). Particulars: alpha-BTX-A647 binding fluorescence, higher = more signal.
Alpha-bungarotoxin (Bungarus multicinctus), sequence (P60615 whole entry, looked up): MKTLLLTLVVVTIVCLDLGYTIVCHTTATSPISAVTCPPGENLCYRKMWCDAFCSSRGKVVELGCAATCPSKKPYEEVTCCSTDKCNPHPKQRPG

Left-right determination factor 2 (Homo sapiens), sequence (O00292 whole entry, looked up): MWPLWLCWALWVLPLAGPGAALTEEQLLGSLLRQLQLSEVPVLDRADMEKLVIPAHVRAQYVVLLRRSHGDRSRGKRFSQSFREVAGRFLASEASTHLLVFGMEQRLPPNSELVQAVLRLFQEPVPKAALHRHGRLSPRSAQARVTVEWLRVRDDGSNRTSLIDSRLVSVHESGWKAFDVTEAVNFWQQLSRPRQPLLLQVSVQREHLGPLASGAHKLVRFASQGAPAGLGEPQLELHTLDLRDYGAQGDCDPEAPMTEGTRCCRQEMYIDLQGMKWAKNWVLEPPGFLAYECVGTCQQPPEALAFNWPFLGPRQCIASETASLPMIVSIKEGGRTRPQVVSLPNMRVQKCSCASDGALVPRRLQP
Torsin-1A-interacting protein 1 (Homo sapiens), sequence (Q5JTV8 whole entry, looked up): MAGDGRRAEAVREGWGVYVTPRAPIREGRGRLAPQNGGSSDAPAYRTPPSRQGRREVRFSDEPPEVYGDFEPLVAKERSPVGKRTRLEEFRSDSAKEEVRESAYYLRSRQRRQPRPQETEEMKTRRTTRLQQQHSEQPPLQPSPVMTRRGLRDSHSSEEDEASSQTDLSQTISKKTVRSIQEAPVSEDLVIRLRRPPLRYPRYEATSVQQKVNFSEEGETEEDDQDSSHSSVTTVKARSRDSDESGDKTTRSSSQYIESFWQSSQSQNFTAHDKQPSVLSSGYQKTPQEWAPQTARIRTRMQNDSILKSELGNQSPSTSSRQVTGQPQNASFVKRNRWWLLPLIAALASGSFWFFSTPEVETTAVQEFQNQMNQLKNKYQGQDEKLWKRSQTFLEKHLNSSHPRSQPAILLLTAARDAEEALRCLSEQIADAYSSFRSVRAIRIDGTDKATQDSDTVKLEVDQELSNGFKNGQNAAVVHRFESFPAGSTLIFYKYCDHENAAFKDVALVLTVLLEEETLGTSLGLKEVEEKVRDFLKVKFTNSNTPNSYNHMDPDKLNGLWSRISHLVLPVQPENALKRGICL

In the case of `O=C1NC(=O)C2C1C=CC(C(O)c1cccc3ccccc13)N2Nc1ccccn1` (stereo not given), the composite z-score in assay [1] is 0.355; in assay [3], 0.326; in assay [4] it was -0.168; in [5], -0.477; in assay [6] it was -0.034; in [7], 0.401. In addition, the composite z-score in assay [8] worked out at 0.116; in assay [9], 0.594; in assay [10], 0.307. Further, in assay [2], the z-score was 0.496.
As for `C[C@]1(C(=O)NC2CC2)c2ccccc2C(=O)N(Cc2cc(C(F)(F)F)cc(C(F)(F)F)c2)[C@H]1c1ccc(CO)cc1`, the composite z-score is 1.29 in assay [1]; 0.122 in assay [3]; 0.224 in assay [4]; 0.114 in assay [5]; -0.0478 in assay [6]; -0.276 in assay [7]. Further, the composite z-score was 0.467 in assay [8], 0.207 in assay [9] and 1.48 in assay [10]. This compound also gave a z-score in assay [2] of -0.106.
Consider `CC1(C)[C@@H]2CC(C(O)C3C=CC4C(=O)N(c5ccccc5)C(=O)C4N3Nc3ccccc3)=C[C@H]1C2` (stereo not given in full), for which the composite z-score is 0.455 in [1]; -0.158 in [3]; 0.718 in [4]; -0.374 in assay [5]; 0.0044 in assay [6]; 0.241 in [7]. For the same compound, the composite z-score in assay [8] is -0.43; in [9] it was 0.873; in [10], 0.577. The compound further displayed a z-score in assay [2] of -0.595.
Take `COc1ccc(C(=O)O[C@H]2CC[C@]3(C)C4=C(CCC3C2(C)C)[C@]2(C)CC[C@H]([C@H](C)CCCC(C)C)[C@@]2(C)CC4)cc1` (stereo not given in full): the composite z-score in assay [1] is -0.0389; in assay [3], 0.567; in assay [4] it was -0.459; in [5], -0.83; in [6] it was -0.0792; in [7] it was -0.0553. Besides, the composite z-score in assay [8] is -0.0242; in assay [9], 0.0921; in assay [10] it was -0.086. Moreover, in [2], the z-score is 0.606.
Turning to `COc1cc2c(cc1OC)CN(C(=O)[C@H]1[C@@H]3C(=O)O[C@@H](c4ccccc4)[C@@H](c4ccccc4)N3[C@@H](c3ccc(O)cc3)[C@]13C(=O)Nc1ccc(C#CC4=CCCCC4)cc13)CC2`, the composite z-score in [1] was 0.282; in [3], 1.07; in assay [4] it was 1.61; in assay [5] it was 0.0648; in [6], 0.133; in assay [7] it was -0.0146. Moreover, the composite z-score was -0.315 in [8], 0.885 in assay [9] and 1.67 in [10]. The same compound showed a z-score in assay [2] of -1.67.
Take `CN1C(=O)C2C=CC(C(O)C3CCCCC3)N(Nc3ccc([N+](=O)[O-])cc3[N+](=O)[O-])C2C1=O` (stereo not given): the composite z-score in assay [1] was 1.28; in [3] it was 0.0511; in assay [4], 1.42; in assay [5], 0.377; in [6], -0.0472; in assay [7], 0.13. The composite z-score in assay [8] was 1.59; in assay [9], 1.28; in [10], 1.34. Also, the z-score in assay [2] is -0.613.
In the case of `C[C@@H]1ON(c2cccc(C(=O)OC(C)(C)C)c2)[C@H](c2ccc(Br)cc2)[C@H]1C(=O)N1C(=O)OC[C@H]1Cc1ccccc1`, the composite z-score in assay [1] was 1.16; in assay [3], 0.552; in assay [4], 0.702; in assay [5], -0.367; in assay [6] it was 0.667; in assay [7], 0.0756. In addition, the figures for the composite z-score in [8], in assay [9] and in assay [10] were 1.09, 2.7 and 0.518, respectively. The z-score in [2] is -1.
On to `COCCCNC(=O)[C@@]1(Cc2ccccc2N=[N+]=[N-])N=C(c2ccc(OCCCO)cc2)O[C@H]1c1ccccc1N=[N+]=[N-]`, for which the composite z-score is 0.852 in assay [1]; 0.431 in assay [3]; 1.72 in assay [4]; 0.686 in assay [5]; 0.168 in assay [6]; -0.477 in assay [7]. In addition, the values for the composite z-score in assay [8], in assay [9] and in [10] were 1.43, 0.561 and 1.74, respectively. For the same compound, the z-score in assay [2] was -2.86.
With `COCCOC(=O)N1C(=O)[C@@]2(c3cc(C#CC4=CCCCC4)ccc31)[C@H](C(=O)Nc1nc3ccccc3s1)[C@H]1C(=O)O[C@H](c3ccccc3)[C@H](c3ccccc3)N1[C@@H]2c1ccccc1OCCO`, the composite z-score in assay [1] was found to be 1.42; in [3], 0.938; in assay [4] it was 0.738; in [5], 0.417; in [6], 0.332; in [7] it was 0.126. Moreover, the composite z-score in assay [8] was 1.21; in [9], 0.512; in assay [10], 0.858. In [2], this compound yielded a z-score of -1.66.
For the compound `CCCCN1CC=CC23O[C@@H]4C=CCOC(=O)[C@@H]4[C@H]2C(=O)N(CCCCCO)[C@@H]3C1=O` (stereo not given in full), the composite z-score in [1] is -0.524; in assay [3], -1.53; in [4] it was -0.615; in assay [5], -0.363; in assay [6] it was -0.124; in assay [7] it was 0.627. In addition, the composite z-score in assay [8] is 0.151; in [9] it was 1.95; in [10] it was -1.47. Moreover, the z-score in assay [2] turned out to be 0.536.
On to `O=C(c1ccccc1)N1Cc2ccccc2[C@@H]2OC(c3ccc(OCCCO)cc3)=N[C@]2(Cc2ccccc2)C1=O`, for which the composite z-score in assay [1] was 1.29; in assay [3] it was 0.243; in [4], 0.978; in assay [5], -0.0808; in [6], 0.0825; in assay [7] it was -0.305. Moreover, the composite z-score in assay [8] is -0.364; in assay [9], 0.215; in assay [10], 1.19. The same compound yielded a z-score in assay [2] of -1.58.
As for `COC(=O)[C@@]1(Cc2ccc(OC)cc2)[C@H]2c3cc(C(=O)N(C)C)n(Cc4cccc5ccccc45)c3C[C@H]2CN1C(=O)c1ccccc1`, the composite z-score in assay [1] was found to be 1.48; in assay [3], 0.243; in assay [4], 1.48; in assay [5], 0.94; in assay [6] it was 0.346; in assay [7], 1.33. Moreover, the composite z-score was 2.12 in assay [8], 1.41 in assay [9] and 0.563 in assay [10]. Moreover, in [2], the z-score is -2.35.
Regarding `CC1CC/C=C\[C@H]2OC34C=CCN(Cn5nnc6ccccc65)C(=O)[C@H]3N(C(CO)C(C)C)C(=O)[C@@H]4C2C(=O)O1` (stereo not given in full), the composite z-score in [1] is 0.696; in assay [3] it was -1.19; in assay [4] it was -0.195; in assay [5], -0.607; in assay [6] it was -0.175; in [7] it was 0.0141. Besides, the composite z-score in [8] is 0.356; in assay [9], 0.64; in assay [10], 2.2. The compound also yielded a z-score in assay [2] of 0.238.
For the compound `[N-]=[N+]=NCc1ccccc1[C@H]1OC(c2ccc(OCCCO)cc2)=N[C@@]1(Cc1ccccc1)C(=O)NCc1ccccc1`, the composite z-score was determined as 0.296 in assay [1]; 0.0739 in assay [3]; 1.45 in [4]; 0.727 in [5]; 0.075 in [6]; 0.22 in assay [7]. The composite z-score in assay [8] stood at 0.683; in [9], 0.881; in assay [10], 0.761. The z-score in assay [2] was -2.19.
